Source: PubChem BioAssay AID1259343 (VanderVen Lab, College of Veterinary Medicine, Cornell …, 2017)
Out of some 6,200 compounds screened, about 2,900 (47%) were called active. Cut-off read from the data, not from the text of the source: active = inhibition above about 50%; inactive = the rest. The set was probably picked from earlier hits. Some of the results follow.

test: Mycobacterium tuberculosis growth inhibition, primary screen (AID 1259343); settings: inhibition: at 10 µM, stronger effect = higher value; outcome: 10 uM

Structure (SMILES)	inhibition
Cn1nnc2c(Nc3ccc(OC(F)F)cc3)ncnc21	72% (active)
CN(C)C(=O)CSc1ncnc2sc3c(c12)CCCC3	85.3% (active)
C=CCN(C)C(=O)c1coc(COc2ccc3ccc(OC)cc3c2)n1	65.1% (active)
CCOc1ccc(Cl)cc1CNc1nnnn1C	-8.06% (inactive)
O=S(=O)(Nc1ccc(Br)cn1)c1ccc(Cl)cc1	77.7% (active)
O=C(OCC(=O)N1CCCC1)c1ccc([N+](=O)[O-])o1	39% (inactive)
COC(F)(C(=O)Nc1ccc(C)c(Br)c1)C(F)(F)F (stereo unspecified)	56.7% (active)
COc1ccc(-c2nnc(CSC(=S)N3CCCC3)o2)cc1	84.2% (active)
Cc1c(N)c(C)c([N+](=O)[O-])c(C)c1[N+](=O)[O-]	-53.9% (inactive)
CCC(CC)c1nnc(NC(=O)c2cc(C)cc(C)c2)s1	51.2% (active)
CCC(C)Nc1nc(-c2ccc(Cl)cc2)cs1 (stereo unspecified)	-10.8% (inactive)
CC(C)(C)n1nc(C2CC2)cc1C(=O)NCC1Cc2ccccc2O1 (stereo unspecified)	-7.17% (inactive)
Clc1ccccc1CSCc1csc(Cc2ccc3c(c2)OCO3)n1	11.8% (inactive)
CC(C)(C)NC(=O)[C@H]1CC[C@H]2[C@@H]3CC[C@H]4NC(=O)C=C[C@]4(C)[C@H]3CC[C@]12C	86.4% (active)
COc1cc(C(=O)NS(=O)(=O)c2ccc(Cl)cc2)ccc1OC(C)C	28.1% (inactive)
FC(F)(F)c1ccc2c(c1)n(Cc1ccc(Cl)c(Cl)c1)c1[n+]2CCCCC1	10.6% (inactive)
COc1ccc2nc(C(=O)NCC(C)c3ccccc3)ccc2c1 (stereo unspecified)	52.4% (active)
CCOc1ccc(OCCCOc2ccc(I)cc2)cc1	92.8% (active)
CCCCCCCCc1nnc(N)s1	89.3% (active)
Cc1ccc(C2=NN3C(C2)c2cc(Cl)ccc2OC3c2ccncc2)cc1 (stereo unspecified)	-54.8% (inactive)
CC(=O)c1cccc(CN2CCC(C(=O)Nc3cccc(-c4cccc(F)c4)c3)CC2)c1	69% (active)
Nc1ccc2nc(SCc3ccc(F)cc3)sc2c1	16.7% (inactive)

Structure (SMILES)	inhibition
Cc1cc(F)ccc1S(=O)(=O)Nc1cc(-c2ccccc2)on1	69.6% (active)
Cc1c(CN2CCCC(CNC(=O)c3cccs3)C2)[nH]c2ccc(Cl)cc12 (stereo unspecified)	78.8% (active)
CCOc1ccc(OCCOc2cccc(C(F)(F)F)c2)cc1	84.9% (active)
FC(F)(F)c1nnc2sc(Cc3cccc4ccccc34)nn12	71.8% (active)
Cc1cccc(SC2CCN(c3nncc(-c4ccccc4)n3)CC2)c1	32.6% (inactive)
Nc1c2ccccc2nc2ccccc12 (tested in a mixture with another compound)	90.3% (active)
COC(=O)[C@H]1[C@H]2C[C@@H]3c4[nH]c5cc(OC)ccc5c4CCN3C[C@H]2C[C@@H](OC(=O)c2cc(OC)c(OC)c(OC)c2)[C@@H]1OC	45.9% (inactive)
Cc1cc(-c2nc3c(C)cccc3o2)ccc1NC(=O)C(C)C	58.5% (active)
Cc1ccc(N(CC(=O)O)S(C)(=O)=O)cc1C	92.8% (active)
CC(=NNc1ncnc2sc(C)c(C)c12)c1ccc(Cl)s1	47.1% (inactive)
Cc1ccc(NC(=O)Cc2ccc(OC(F)F)cc2)cc1F	48.2% (inactive)
CCc1ccc(N2C(=O)C3N=NN(Cc4cccc(C)c4)C3C2=O)cc1 (stereo unspecified)	67.8% (active)
COc1ccc(CC(=O)Nc2cc(-c3cccs3)nn2-c2nc(C)c(C)c(=O)[nH]2)cc1	99.9% (active)
CN(C)c1cc[n+](Cc2c(Cl)cccc2Cl)cc1	21.9% (inactive)
Cc1cc(N)n(-c2nc3c(cnn3-c3ccccc3)c(=O)[nH]2)n1	5.14% (inactive)
N#CC(=Cc1ccc(Sc2ccccc2)o1)C(=O)NC1CCCCC1	92.9% (active)
O=C1OCC(CO)(CO)N=C1NNc1cc(Cl)ccc1Cl	91.9% (active)
O=S(=O)(Nc1ccc2c(c1)OC1(CCCC1)O2)c1cccs1	27% (inactive)
COc1ccc(C2CCCN2C2=NCc3cnn(C(C)(C)C)c3N2)cc1 (stereo unspecified)	10% (inactive)
CC(NC(=O)c1scnc1Cl)c1ccccc1 (stereo unspecified)	8.26% (inactive)
COC(=O)c1sccc1NC(=O)C=Cc1cccs1	81.4% (active)
CCOc1ccccc1CNC(=O)c1ccc(-c2cc(-c3ccc(Cl)cc3Cl)[nH]n2)cc1	31.1% (inactive)

Structure (SMILES)	inhibition
Cc1ccc(S(=O)(=O)N2CCC(NC(=O)C(C)Oc3ccc(Cl)cc3Cl)CC2)cc1 (stereo unspecified)	10.4% (inactive)
N#Cc1ccc(OS(=O)(=O)c2cccs2)cc1	51.7% (active)
O=C(NCc1cc(Br)cs1)c1ccc(Cl)o1	37.9% (inactive)
Clc1c(CSc2nc3ccccc3s2)nc2ncccn12	77.3% (active)
Fc1ccccc1-c1noc2nc(NC3CC3)ccc12	70.5% (active)
c1ccc(Sc2c(-c3ccccc3)nc3ncccn23)cc1	inactive
NC(=O)c1ccc(C(=O)N2CCC(=Cc3ccccc3)CC2)cc1	-6.19% (inactive)
CCn1c(SCC(=O)Nc2ccc(I)cc2)nnc1-c1ccco1	10.3% (inactive)
c1ncc(-c2ccc(NCC3CCOCC3)cc2)o1	35.5% (inactive)
COc1ccc(OCCSc2nnnn2C2CCCCC2)cc1	-35.2% (inactive)
Cc1cc(NC(=O)c2ccccc2)n(-c2nc(C)c(C)c(=O)[nH]2)n1	-21.2% (inactive)
COc1cc(Cc2cnc(N)nc2N)cc(OC)c1OC	98.3% (active)
O=C(O)CCC1NCC2CC1CN1CCCCC21 (stereo unspecified)	1.66% (inactive)
Clc1cccc(N2CCN(C3CCCN(Cc4ccc5nsnc5c4)C3)CC2)c1 (stereo unspecified)	75.5% (active)
Nc1ccc(Cl)c(-c2nc3cc(Cl)ccc3o2)c1	30% (inactive)
COc1ccccc1C=CC(=O)c1ccc(Cl)cc1	46.9% (inactive)
NC(=N/N=C\c1ccc(Cl)cc1)N/N=C\c1ccc(Cl)cc1	101% (active)
CCOC(=O)C1=C(C)N(c2ccc3c(c2)OCCO3)C(=S)NC1c1cccc(F)c1 (stereo unspecified)	1.48% (inactive)
O=C(NN=Cc1ccc(O)cc1)c1cc(-c2ccc(Cl)cc2Cl)n[nH]1	85.8% (active)
CCC(=O)c1cccc(-c2ccc(NC(C)=O)cc2)c1	78.7% (active)
NS(=O)(=O)N1CCC(C(=O)Nc2ccc(-c3ccccc3)cc2F)CC1	-3.6% (inactive)
CCc1c(C)c(C#N)c2[nH]c3ccccc3n2c1=S	40.8% (inactive)
